Reference: PMC7826789 (International Journal of Molecular Sciences, 2021)

Tests used:
Settings in all cases: Compound Concentration (nM):1000
EGFR(G719S) = tested on: EGFR(G719S)
[1] = tested on: EGFR(L747-E749del, A750P)
[2] = tested on: EGFR(L747-S752del, P753S)
EGFR(L747-T751del,Sins) = tested on: EGFR(L747-T751del,Sins)
EGFR(L858R) = tested on: EGFR(L858R)
EGFR(L858R,T790M) = tested on: EGFR(L858R,T790M)
EGFR(L861Q) = tested on: EGFR(L861Q)
EGFR(S752-I759del) = tested on: EGFR(S752-I759del)
EGFR(T790M) = tested on: EGFR(T790M)
EGFR = tested on: EGFR
EIF2AK1 = tested on: EIF2AK1
EPHA1 = tested on: EPHA1
EPHA2 = tested on: EPHA2
EPHA3 = tested on: EPHA3
EPHA4 = tested on: EPHA4
EPHA5 = tested on: EPHA5
EPHA6 = tested on: EPHA6
EPHA7 = tested on: EPHA7
EPHA8 = tested on: EPHA8
EPHB1 = tested on: EPHB1
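Also: KINOMEscan scanMAX binding as percent activity remaining versus control; lower means stronger binding.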

| SMILES | Percent Control (EGFR(G719S)) | Percent Control [1] | Percent Control [2] | Percent Control (EGFR(L747-T751del,Sins)) | Percent Control (EGFR(L858R)) | Percent Control (EGFR(L858R,T790M)) | Percent Control (EGFR(L861Q)) | Percent Control (EGFR(S752-I759del)) | Percent Control (EGFR(T790M)) | Percent Control (EGFR) | Percent Control (EIF2AK1) | Percent Control (EPHA1) | Percent Control (EPHA2) | Percent Control (EPHA3) | Percent Control (EPHA4) | Percent Control (EPHA5) | Percent Control (EPHA6) | Percent Control (EPHA7) | Percent Control (EPHA8) | Percent Control (EPHB1) |
| --- | --- | --- | --- | --- | --- | --- | --- | --- | --- | --- | --- | --- | --- | --- | --- | --- | --- | --- | --- | --- |
| CCc1ccc(Oc2nccc(-c3c(-c4ccc(F)cc4)ncn3C3CCNCC3)n2)cc1 [SB-242719] | 61% | 48% | 91% | 71% | 49% | 73% | 58% | 85% | 52% | 48% | 100% | 94% | 95% | 95% | 95% | 100% | 90% | 100% | 97% | 100% |
| CCS(=O)(=O)c1ccc(OC)c(Nc2ncc(-c3cccc(OC)c3)o2)c1 [GW580509X] | 98% | 65% | 85% | 100% | 80% | 100% | 81% | 95% | 89% | 83% | 100% | 100% | 100% | 94% | 92% | 100% | 100% | 100% | 100% | 100% |
| CN(C)c1cc2c(Nc3ccc4c(cnn4Cc4ccccc4)c3)ncnc2cn1 [GW282974X] |  |  |  |  |  |  |  |  |  |  | 100% | 89% | 100% | 98% | 95% | 33% | 87% | 95% | 90% | 90% |
| Cl.O=S1CCN(Cc2ccc(-c3ccc4ncnc(Nc5ccc(OCc6ccccc6)c(F)c5)c4c3)o2)CC1 [GW576924A] | 2.2% | 1.3% | 5.9% | 42% | 0.3% | 100% | 0% | 1.4% | 46% | 0.5% | 100% | 100% | 100% | 100% | 95% | 100% | 100% | 100% | 95% | 100% |
| COc1ccccc1-c1cc(/C=C2\C(=O)Nc3ncc(Br)cc32)cc(Br)c1O [GW442130X] | 100% | 100% | 88% | 100% | 100% | 85% | 100% | 100% | 72% | 100% | 100% | 100% | 100% | 98% | 100% | 100% | 100% | 100% | 100% | 100% |
| O=C1Nc2ccc(C(=O)c3ccco3)cc2C1=Cc1cc(Cl)c(O)c(Cl)c1 [GW406108X] | 58% | 100% | 94% | 91% | 100% | 92% | 57% | 81% | 77% | 100% | 100% | 100% | 75% | 100% | 89% | 100% | 100% | 100% | 100% | 100% |
| Cc1cc(O)cc(C)c1/C=C/c1cncc(C(N)=O)c1 [GW435821X] | 67% | 68% | 87% | 100% | 80% | 100% | 71% | 78% | 94% | 78% | 100% | 47% | 62% | 63% | 51% | 88% | 100% | 100% | 28% | 82% |
| COc1ccc2[nH]c3c4[nH]c5ccc(OC)cc5c4c4c(c3c2c1)C(=O)NC4=O [GW296115X] | 57% | 24% | 49% | 44% | 50% | 35% | 71% | 68% | 45% | 51% | 86% | 93% | 85% | 86% | 86% | 85% | 88% | 86% | 87% | 77% |
| Cl.O=C(Nc1ccc(Oc2ccc3[nH]c(NC(=O)c4ccccc4)nc3c2)cc1)Nc1cc(C(F)(F)F)ccc1F [GW709042A] | 57% | 100% | 91% | 82% | 100% | 93% | 60% | 87% | 82% | 100% | 100% | 75% | 69% | 100% | 62% | 90% | 34% | 54% | 16% | 82% |
| NS(=O)(=O)c1ccc(N/N=C2\C(=O)Nc3ccc(C(=O)NCCc4c[nH]cn4)cc32)cc1 [GW300660X] | 73% | 100% | 100% | 100% | 100% | 99% | 85% | 97% | 95% | 99% | 100% | 100% | 100% | 100% | 89% | 100% | 100% | 100% | 100% | 100% |
| CCS(=O)(=O)c1ccc(OC)c(Nc2ncc(-c3cccc(F)c3)o2)c1 [GW621970X] | 92% | 72% | 75% | 84% | 92% | 100% | 79% | 73% | 100% | 85% | 100% | 65% | 100% | 68% | 96% | 100% | 100% | 100% | 100% | 100% |
| COc1ccc(COc2ccc(Cc3cnc(N)nc3N)cc2OC)cc1 [GW632580X] | 61% | 100% | 75% | 99% | 86% | 98% | 61% | 85% | 69% | 92% | 100% | 97% | 100% | 100% | 99% | 93% | 98% | 100% | 90% | 90% |
| C[C@@H](Oc1cc(-n2cnc3ccc(OC4CCN(C)CC4)cc32)sc1C(N)=O)c1ccccc1Cl [GSK579289A] | 59% | 58% | 100% | 100% | 79% | 85% | 64% | 66% | 62% | 75% | 62% | 69% | 100% | 81% | 97% | 100% | 96% | 89% | 81% | 82% |
| Nc1ncnc2occ(-c3ccc(NC(=O)Nc4cc(C(F)(F)F)ccc4F)cc3)c12 [GW770249X] | 87% | 88% | 93% | 100% | 100% | 96% | 79% | 89% | 80% | 100% | 100% | 40% | 13% | 19% | 5.4% | 15% | 29% | 6% | 1.1% | 14% |
| COc1cc(C)c(N(C)C(=O)CN(C)C)cc1Nc1nc(Nc2cccc(F)c2C(N)=O)c2cc[nH]c2n1 [GSK2219385] | 75% | 98% | 100% | 100% | 89% | 100% | 82% | 100% | 56% | 87% | 100% | 93% | 86% | 100% | 95% | 100% | 100% | 100% | 94% | 99% |
| CC(C)COC(=O)c1ccc2c(c1)/C(=C/Nc1ccc(S(N)(=O)=O)cc1)C(=O)N2 [GW416981X] | 32% | 62% | 48% | 60% | 15% | 100% | 8.8% | 100% | 95% | 13% | 100% | 100% | 100% | 100% | 94% | 100% | 100% | 100% | 100% | 100% |
| CCn1c(-c2nonc2N)nc2c(C#CC(C)(C)O)nc(OCCNC)cc21.Cl [GSK949675] | 100% | 92% | 100% | 100% | 100% | 100% | 100% | 100% | 85% | 96% | 100% | 100% | 100% | 100% | 100% | 98% | 100% | 100% | 100% | 100% |
| NS(=O)(=O)c1ccc(N/N=C2\C(=O)Nc3ccc(-c4cnco4)cc32)cc1 [GW276655] | 76% | 100% | 100% | 89% | 72% | 66% | 79% | 70% | 66% | 87% | 58% | 79% | 100% | 85% | 88% | 89% | 87% | 100% | 94% | 96% |
